In PMC7862700, “An all-to-all approach to the identification of sequence-specific readers for epigenetic DNA modifications on cytosine” one finds binding signal data, which are given here for 1 sequence.

Experiment in all cases: DAPPL (digital affinity profiling via proximity ligation, sequencing); 10 mM Tris-HCl pH 7.5, 50 mM NaCl, 1 mM DTT, 4% glycerol, room temperature, 30 min; GST-TFs on glutathione beads, 16-mer random dsDNA library, 0.1% formaldehyde crosslink after washing; high values mean tight binding
One assay deals with T1, FEV (Homo sapiens, UniProt Q99581 1-238).
T1 sequence: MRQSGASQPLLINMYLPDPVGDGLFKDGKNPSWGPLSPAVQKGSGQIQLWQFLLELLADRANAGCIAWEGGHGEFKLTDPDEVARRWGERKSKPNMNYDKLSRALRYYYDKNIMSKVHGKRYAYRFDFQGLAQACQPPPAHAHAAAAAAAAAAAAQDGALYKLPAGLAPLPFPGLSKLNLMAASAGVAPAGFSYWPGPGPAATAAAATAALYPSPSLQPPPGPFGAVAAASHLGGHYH
Conditions: protein: recombinant; tags: N-terminal GST; dsDNA, one strand shown. The method, boiled down: (§1)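 Human transcription factors were made in yeast as GST fusions, captured on glutathione beads and barcoded with DNA. With a tag-only sample included, the pool was incubated with 200 nmole of a random double-stranded 16-mer DNA library in Tris/NaCl/DTT/glycerol buffer at room temperature for 30 min, then crosslinked with 0.1% formaldehyde after washing, ligated by proximity, amplified and sequenced. For binding signal, each hexamer's read frequency for a factor is divided by its frequency for the tag-only sample.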

The target in a further assay is ETV5 (Homo sapiens, UniProt P41161 1-510). Conditions: protein: recombinant; tags: N-terminal GST; dsDNA, one strand shown. The procedure, abridged:
as §1

A further assay has as its target HSF1 (Homo sapiens, UniProt Q00613 1-529). Conditions: protein: recombinant; tags: N-terminal GST; chain copies: 3; dsDNA, one strand shown. The procedure, abridged:
as §1

The target in a further assay is T2, SPIC (Homo sapiens, UniProt Q8N5J4 1-248).
T2 sequence: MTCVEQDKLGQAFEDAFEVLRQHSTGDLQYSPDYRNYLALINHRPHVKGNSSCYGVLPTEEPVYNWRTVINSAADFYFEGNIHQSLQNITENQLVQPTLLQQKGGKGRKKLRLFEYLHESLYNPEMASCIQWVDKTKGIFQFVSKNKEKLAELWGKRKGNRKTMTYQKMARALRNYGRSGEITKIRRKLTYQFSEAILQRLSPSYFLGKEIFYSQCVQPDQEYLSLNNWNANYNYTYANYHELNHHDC
Particulars: protein: recombinant; tags: N-terminal GST; dsDNA, one strand shown. The procedure, abridged: as §1

For a further assay, the target named is ELF4 (Homo sapiens, UniProt Q99607 1-663). Particulars: protein: recombinant; tags: N-terminal GST; dsDNA, one strand shown. The procedure, abridged: as §1
In the next assay the target is T3, ELK4 (Homo sapiens, UniProt P28324-2 1-405).
T3 sequence: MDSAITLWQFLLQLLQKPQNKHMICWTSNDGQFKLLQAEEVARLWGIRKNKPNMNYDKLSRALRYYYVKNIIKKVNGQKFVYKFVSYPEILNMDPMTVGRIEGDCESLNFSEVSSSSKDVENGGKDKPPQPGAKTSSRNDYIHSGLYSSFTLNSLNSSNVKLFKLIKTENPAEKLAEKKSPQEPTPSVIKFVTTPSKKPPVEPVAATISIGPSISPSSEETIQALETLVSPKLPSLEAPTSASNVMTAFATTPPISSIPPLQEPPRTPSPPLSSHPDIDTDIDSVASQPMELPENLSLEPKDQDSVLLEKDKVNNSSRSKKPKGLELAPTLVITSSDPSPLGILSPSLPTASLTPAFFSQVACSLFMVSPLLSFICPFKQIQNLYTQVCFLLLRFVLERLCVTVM
Particulars: protein: recombinant; tags: N-terminal GST; dsDNA, one strand shown. The method, boiled down:
as §1

The target of the next assay is T4, ETV2 (Homo sapiens, UniProt O00321 1-342).
T4 sequence: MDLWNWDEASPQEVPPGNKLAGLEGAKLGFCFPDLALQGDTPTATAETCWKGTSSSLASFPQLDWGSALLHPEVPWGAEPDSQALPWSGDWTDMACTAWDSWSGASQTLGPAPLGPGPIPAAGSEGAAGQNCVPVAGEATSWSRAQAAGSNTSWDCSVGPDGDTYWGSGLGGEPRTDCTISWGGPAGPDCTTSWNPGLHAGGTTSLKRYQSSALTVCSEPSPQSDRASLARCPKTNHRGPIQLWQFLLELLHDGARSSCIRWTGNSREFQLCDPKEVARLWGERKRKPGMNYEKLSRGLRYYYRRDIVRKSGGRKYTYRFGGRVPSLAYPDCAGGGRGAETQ
Conditions: protein: recombinant; tags: N-terminal GST; dsDNA, one strand shown. The procedure, abridged:
as §1

The target of the next assay is T5, ELF3 (Homo sapiens, UniProt P78545 1-371).
T5 sequence: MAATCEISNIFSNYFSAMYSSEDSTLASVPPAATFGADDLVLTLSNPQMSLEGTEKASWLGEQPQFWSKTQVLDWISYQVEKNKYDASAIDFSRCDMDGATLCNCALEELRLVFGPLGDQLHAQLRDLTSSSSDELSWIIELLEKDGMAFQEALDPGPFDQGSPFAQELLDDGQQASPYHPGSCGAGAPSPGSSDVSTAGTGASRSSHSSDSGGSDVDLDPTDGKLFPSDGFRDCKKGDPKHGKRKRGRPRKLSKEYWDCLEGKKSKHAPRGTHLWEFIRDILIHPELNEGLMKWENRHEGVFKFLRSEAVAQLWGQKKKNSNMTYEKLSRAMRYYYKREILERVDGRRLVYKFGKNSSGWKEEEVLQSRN
Conditions: protein: recombinant; tags: N-terminal GST; dsDNA, one strand shown. The procedure, abridged: as §1

In a further assay the target is CRX (Homo sapiens, UniProt O43186 1-299). Particulars: protein: recombinant; tags: N-terminal GST; dsDNA, one strand shown. The procedure, abridged:
as §1

The next assay addresses ETV1 (Homo sapiens, UniProt P50549 1-477). Particulars: protein: recombinant; tags: N-terminal GST; dsDNA, one strand shown. The procedure, abridged:
as §1

The target in another assay is T6, ERF (Homo sapiens, UniProt P50548 1-548).
T6 sequence: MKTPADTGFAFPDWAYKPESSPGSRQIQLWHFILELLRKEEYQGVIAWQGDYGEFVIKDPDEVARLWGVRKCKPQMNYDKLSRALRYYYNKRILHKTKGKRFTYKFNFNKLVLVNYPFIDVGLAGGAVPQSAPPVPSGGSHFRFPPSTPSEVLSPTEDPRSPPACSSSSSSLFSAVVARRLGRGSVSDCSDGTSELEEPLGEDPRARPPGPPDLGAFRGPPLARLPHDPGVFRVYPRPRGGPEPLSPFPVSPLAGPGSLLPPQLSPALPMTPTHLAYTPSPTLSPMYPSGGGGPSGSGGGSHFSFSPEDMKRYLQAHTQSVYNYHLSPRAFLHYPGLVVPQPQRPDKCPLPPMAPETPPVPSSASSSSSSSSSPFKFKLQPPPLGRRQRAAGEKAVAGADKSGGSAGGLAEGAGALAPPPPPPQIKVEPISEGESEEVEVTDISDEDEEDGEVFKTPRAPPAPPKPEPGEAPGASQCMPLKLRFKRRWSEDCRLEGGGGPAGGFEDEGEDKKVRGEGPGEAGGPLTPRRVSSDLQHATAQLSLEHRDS
Particulars: protein: recombinant; tags: N-terminal GST; dsDNA, one strand shown. The method, boiled down: as §1

A further assay concerns the target T7, ETV3L (Homo sapiens, UniProt Q6ZN32 1-361).
T7 sequence: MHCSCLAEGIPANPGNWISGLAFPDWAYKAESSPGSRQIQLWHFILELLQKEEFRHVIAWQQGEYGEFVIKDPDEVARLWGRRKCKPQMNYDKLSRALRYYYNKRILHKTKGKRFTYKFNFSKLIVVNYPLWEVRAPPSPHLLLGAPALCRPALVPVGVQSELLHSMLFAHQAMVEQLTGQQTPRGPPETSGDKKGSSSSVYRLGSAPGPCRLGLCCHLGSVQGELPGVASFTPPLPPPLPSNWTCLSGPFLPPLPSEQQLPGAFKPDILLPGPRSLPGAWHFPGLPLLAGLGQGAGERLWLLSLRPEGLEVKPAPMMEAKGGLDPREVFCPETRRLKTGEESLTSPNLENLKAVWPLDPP
Conditions: protein: recombinant; tags: N-terminal GST; dsDNA, one strand shown. The procedure, abridged: as §1

The target of another assay is T8, ETS2 (Homo sapiens, UniProt P15036 1-469).
T8 sequence: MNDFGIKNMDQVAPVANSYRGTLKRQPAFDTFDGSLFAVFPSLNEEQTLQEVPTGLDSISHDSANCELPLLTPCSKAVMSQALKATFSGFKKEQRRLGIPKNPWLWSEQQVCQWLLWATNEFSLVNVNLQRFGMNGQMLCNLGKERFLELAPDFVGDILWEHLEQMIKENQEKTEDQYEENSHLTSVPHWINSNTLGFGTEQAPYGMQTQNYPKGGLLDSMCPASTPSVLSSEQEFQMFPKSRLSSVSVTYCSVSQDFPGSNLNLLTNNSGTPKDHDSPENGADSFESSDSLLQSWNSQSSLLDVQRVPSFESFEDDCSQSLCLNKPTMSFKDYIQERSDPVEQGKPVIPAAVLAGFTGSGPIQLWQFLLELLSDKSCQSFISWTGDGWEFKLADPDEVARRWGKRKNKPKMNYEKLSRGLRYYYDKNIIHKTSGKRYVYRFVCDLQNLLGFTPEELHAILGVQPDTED
Particulars: protein: recombinant; tags: N-terminal GST; dsDNA, one strand shown. The method, boiled down:
as §1

The next assay has as its target T9, SPDEF (Homo sapiens, UniProt O95238 1-335).
T9 sequence: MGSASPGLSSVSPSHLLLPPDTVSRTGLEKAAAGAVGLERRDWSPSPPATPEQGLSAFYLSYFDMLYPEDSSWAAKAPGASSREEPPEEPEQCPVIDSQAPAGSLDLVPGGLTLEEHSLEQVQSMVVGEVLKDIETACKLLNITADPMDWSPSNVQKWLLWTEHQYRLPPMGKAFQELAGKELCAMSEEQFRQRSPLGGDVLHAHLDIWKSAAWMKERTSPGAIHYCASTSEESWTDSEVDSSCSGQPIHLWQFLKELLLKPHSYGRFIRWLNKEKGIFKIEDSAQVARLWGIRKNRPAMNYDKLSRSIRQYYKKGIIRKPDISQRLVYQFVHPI
Conditions: protein: recombinant; tags: N-terminal GST; dsDNA, one strand shown. The method, boiled down: as §1

Another assay addresses T10, ETV7 (Homo sapiens, UniProt Q9Y603 1-341).
T10 sequence: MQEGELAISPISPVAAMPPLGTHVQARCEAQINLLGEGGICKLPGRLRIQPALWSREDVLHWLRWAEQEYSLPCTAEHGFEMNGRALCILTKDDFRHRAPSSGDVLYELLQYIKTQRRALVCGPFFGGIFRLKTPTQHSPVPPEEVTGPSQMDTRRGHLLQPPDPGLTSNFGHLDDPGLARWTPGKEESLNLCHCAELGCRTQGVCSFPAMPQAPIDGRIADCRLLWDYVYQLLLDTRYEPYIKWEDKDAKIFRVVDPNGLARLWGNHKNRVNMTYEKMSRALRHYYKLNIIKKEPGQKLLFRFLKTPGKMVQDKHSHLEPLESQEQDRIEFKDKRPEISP
Conditions: protein: recombinant; tags: N-terminal GST; dsDNA, one strand shown. The method, boiled down: as §1

The next assay addresses T11, ELF5 (Homo sapiens, UniProt Q9UKW6-2 1-255).
T11 sequence: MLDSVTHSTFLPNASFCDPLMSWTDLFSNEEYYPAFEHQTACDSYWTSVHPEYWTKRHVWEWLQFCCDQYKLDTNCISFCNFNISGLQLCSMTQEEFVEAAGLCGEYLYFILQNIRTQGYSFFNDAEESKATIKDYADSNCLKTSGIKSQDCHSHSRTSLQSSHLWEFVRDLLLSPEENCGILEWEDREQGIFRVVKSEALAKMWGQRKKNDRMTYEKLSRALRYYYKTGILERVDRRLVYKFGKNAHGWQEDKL
Conditions: protein: recombinant; tags: N-terminal GST; dsDNA, one strand shown. The procedure, abridged: as §1

In a further assay the target is T12, ETV3 (Homo sapiens, UniProt P41162-2 1-143).
T12 sequence: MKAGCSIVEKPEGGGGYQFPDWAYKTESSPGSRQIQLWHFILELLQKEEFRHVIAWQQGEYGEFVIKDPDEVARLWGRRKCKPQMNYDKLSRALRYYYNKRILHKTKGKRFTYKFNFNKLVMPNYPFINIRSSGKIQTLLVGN
Particulars: protein: recombinant; tags: N-terminal GST; dsDNA, one strand shown. The procedure, abridged:
as §1

A further assay deals with ETV6 (Homo sapiens, UniProt P41212 1-452). Particulars: protein: recombinant; tags: N-terminal GST; dsDNA, one strand shown. The procedure, abridged: as §1
Sequence of ETV6 (P41212 whole entry): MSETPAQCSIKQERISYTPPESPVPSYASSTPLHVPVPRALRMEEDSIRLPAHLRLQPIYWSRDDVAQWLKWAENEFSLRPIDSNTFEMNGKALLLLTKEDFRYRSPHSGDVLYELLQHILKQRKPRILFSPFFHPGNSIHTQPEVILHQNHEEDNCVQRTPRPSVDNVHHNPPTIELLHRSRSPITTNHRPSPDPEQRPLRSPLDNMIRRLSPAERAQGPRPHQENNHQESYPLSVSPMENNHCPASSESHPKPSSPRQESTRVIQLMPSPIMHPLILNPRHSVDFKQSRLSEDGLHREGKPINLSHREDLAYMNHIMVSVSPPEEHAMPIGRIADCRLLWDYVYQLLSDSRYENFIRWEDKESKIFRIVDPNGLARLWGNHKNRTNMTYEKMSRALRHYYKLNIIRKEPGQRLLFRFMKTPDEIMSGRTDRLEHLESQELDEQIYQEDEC

Sequence of CRX (O43186 whole entry): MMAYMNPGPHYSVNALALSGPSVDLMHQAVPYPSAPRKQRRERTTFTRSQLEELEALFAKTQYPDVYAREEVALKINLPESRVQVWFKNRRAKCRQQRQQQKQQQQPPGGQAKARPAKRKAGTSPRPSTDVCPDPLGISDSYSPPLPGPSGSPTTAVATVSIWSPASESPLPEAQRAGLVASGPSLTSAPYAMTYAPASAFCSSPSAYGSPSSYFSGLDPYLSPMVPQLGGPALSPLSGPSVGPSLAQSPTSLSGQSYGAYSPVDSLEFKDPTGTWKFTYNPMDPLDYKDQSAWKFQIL
Sequence of ETV5 (P41161 whole entry): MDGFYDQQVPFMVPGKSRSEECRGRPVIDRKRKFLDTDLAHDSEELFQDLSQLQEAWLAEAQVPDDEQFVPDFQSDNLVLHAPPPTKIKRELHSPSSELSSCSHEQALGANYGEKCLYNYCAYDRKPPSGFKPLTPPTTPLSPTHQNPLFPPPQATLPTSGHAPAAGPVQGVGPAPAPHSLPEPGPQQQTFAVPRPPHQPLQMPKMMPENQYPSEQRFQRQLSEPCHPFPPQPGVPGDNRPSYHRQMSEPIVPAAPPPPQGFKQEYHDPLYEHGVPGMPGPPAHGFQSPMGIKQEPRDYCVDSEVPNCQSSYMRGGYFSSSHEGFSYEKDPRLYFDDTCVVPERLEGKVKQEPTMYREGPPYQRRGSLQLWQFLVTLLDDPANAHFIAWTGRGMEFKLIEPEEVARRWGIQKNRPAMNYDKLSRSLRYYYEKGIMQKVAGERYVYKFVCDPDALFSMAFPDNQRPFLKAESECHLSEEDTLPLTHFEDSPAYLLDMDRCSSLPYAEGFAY
Sequence of ETV1 (P50549 whole entry): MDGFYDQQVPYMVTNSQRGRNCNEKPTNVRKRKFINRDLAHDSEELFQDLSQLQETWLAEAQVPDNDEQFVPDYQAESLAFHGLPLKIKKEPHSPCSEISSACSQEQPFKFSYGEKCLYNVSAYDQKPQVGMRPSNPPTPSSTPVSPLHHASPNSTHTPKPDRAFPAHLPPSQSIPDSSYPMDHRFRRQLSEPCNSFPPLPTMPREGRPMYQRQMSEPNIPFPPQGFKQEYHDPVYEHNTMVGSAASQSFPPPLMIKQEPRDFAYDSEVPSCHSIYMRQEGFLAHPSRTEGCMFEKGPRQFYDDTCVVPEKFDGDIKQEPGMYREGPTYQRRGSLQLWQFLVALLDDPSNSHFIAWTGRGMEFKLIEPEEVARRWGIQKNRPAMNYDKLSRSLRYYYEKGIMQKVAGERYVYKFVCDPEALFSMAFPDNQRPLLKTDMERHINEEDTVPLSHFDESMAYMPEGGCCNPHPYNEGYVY
Sequence of ELF4 (Q99607 whole entry): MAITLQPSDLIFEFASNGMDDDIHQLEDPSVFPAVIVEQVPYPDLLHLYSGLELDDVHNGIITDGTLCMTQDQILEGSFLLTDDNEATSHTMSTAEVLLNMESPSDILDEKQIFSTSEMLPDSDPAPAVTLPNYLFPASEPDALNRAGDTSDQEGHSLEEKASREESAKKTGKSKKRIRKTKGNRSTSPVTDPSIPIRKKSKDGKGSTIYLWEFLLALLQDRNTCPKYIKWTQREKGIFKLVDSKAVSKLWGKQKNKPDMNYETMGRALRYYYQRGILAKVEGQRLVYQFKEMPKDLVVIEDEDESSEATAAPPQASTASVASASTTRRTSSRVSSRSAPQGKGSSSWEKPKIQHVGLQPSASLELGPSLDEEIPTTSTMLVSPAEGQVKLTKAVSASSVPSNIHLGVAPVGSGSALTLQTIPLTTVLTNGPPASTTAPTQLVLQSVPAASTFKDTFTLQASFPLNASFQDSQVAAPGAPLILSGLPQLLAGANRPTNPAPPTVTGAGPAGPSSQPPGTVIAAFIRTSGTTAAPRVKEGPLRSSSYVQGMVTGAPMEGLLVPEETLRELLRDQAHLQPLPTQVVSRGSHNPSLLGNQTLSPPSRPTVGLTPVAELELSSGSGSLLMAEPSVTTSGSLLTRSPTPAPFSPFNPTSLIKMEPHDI
Sequence of HSF1 (Q00613 whole entry): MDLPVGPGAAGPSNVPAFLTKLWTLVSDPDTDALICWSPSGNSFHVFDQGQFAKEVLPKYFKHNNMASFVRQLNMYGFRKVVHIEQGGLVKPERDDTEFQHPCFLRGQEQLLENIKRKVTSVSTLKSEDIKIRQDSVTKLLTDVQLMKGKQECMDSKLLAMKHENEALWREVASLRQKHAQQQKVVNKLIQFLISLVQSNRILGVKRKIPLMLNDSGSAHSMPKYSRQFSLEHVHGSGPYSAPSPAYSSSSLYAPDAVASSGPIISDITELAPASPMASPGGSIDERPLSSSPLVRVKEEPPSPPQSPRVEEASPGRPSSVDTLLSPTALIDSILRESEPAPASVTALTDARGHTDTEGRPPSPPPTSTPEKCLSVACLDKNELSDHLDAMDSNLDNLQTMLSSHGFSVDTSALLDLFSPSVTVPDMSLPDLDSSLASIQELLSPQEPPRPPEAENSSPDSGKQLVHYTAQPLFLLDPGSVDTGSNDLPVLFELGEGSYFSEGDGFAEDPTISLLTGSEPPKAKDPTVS

Regarding AACGCT, the binding signal in the assay with FEV is 1.18 fold enrichment (6-mer frequency, TF over GST control); with ETV5, 1.23 fold enrichment (6-mer frequency, TF over GST control); with HSF1, 1.06 fold enrichment (6-mer frequency, TF over GST control); in the assay with SPIC it was 1.26 fold enrichment (6-mer frequency, TF over GST control); with ELF4, 1.27 fold enrichment (6-mer frequency, TF over GST control); in the assay with ELK4, 1.22 fold enrichment (6-mer frequency, TF over GST control). Further, the binding signal is 1.24 fold enrichment (6-mer frequency, TF over GST control) with ETV2; 1.14 fold enrichment (6-mer frequency, TF over GST control) in the assay with ELF3; 1.17 fold enrichment (6-mer frequency, TF over GST control) with CRX; 1.2 fold enrichment (6-mer frequency, TF over GST control) with ETV1; 1.26 fold enrichment (6-mer frequency, TF over GST control) with ERF; 1.15 fold enrichment (6-mer frequency, TF over GST control) with ETV3L. Moreover, the binding signal with ETS2 was 1.13 fold enrichment (6-mer frequency, TF over GST control); in the assay with SPDEF, 1.2 fold enrichment (6-mer frequency, TF over GST control); in the assay with ETV7, 1.24 fold enrichment (6-mer frequency, TF over GST control); in the assay with ELF5 it was 1.19 fold enrichment (6-mer frequency, TF over GST control); with ETV3 it was 1.24 fold enrichment (6-mer frequency, TF over GST control); in the assay with ETV6 it was 1.27 fold enrichment (6-mer frequency, TF over GST control).
